The text below walks through data of PubChem BioAssay AID504546 (Broad Institute, 2011).

Each structure is given as a SMILES string. Results filed as inconclusive are left out. Activity calls are given as the source filed them.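 The calls were made as follows: active = every repeat run fits a falling-signal curve with half-maximal potency within ten times top tested dose; inconclusive = runs disagree, or flat moderate drop, or poor fit; inactive = every run inactive, including signal moving upward.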

A short description of the assay: ADP-Glo luciferase signal interference – biochemical, luminescence, cherry-picked samples, set 2, artefact control for CDK5 inhibitor project, dose response (AID 504546). The note with it: ADP-Glo detection reagent counter screen, 5 uM ADP; series mostly up to 30 µM.
In the case of `CC(C)n1cnc2c(Nc3cccc(Cl)c3)nc(NCCCO)nc21`, the call was inactive.
Take `COc1cc(OC)c(C(=O)N2CCN(c3ccccn3)CC2)cc1OC`: the result was inactive.
With `CC(C)(C)C(=O)c1sc(Nc2ccccc2)nc1N`, the call was inactive.
The result for `COc1cc2ccccc2ccc1=NO` reads “inactive”; that for `Oc1ccc(/C=N/Nc2ccc(C(F)(F)F)cn2)c(O)c1`, “inactive”; that for `COc1ccc2nc(C)cc(Nc3ccc(C)cc3)c2c1`, “inactive”.
As for `CC(C)(C)N=Cc1c(O)ccc2oc3c(c12)CCCC3`, the compound was called inactive.
`Cc1ccc2nc(NCc3ccccc3)c(C#N)cc2c1`: the outcome was inactive.
`O=C(NNC(=O)c1cccs1)c1ccccc1`: the call was inactive.
On to `CC(C)n1cnc2c(NCc3ccccc3)nc(NCc3ccccc3)nc21`, for which the result was inactive.
As for `CC[C@H](CO)Nc1nc(Nc2cccc(Cl)c2)c2ncn(C(C)C)c2n1`, the compound was classed as inactive.
For the compound `Cc1nc(Nc2ccccc2)sc1C(=O)c1ccccc1`, the outcome was inactive.
For `COc1ccc(Nc2nccc(-c3ccc([N+](=O)[O-])cc3)n2)cc1`, the result was inactive.
With `O=C(c1ccc(F)cc1)c1cnc(Nc2ccccc2)s1`, the call was inactive.
The result for `NC(=O)N/N=C/c1c(O)ccc2oc3c(c12)CCCC3` reads “inactive”.
Consider `COc1ccc(S(=O)(=O)Nc2c(C(=O)O)[nH]c3ccc(OC)cc23)c(OC)c1`, for which the outcome was inactive.
With `Cc1ccc2[nH]c(C(F)(F)F)cc(=O)c2c1`, the call was inactive.
As to `O=C(c1ccc2c(c1)OCO2)N1CCN(c2ccccn2)CC1`, the compound was called inactive.
With `O=C(O)c1ccc(/C=N/Nc2ncc(C(F)(F)F)cc2Cl)cc1`, the result was inactive.
Consider `NC(=O)c1cc([N+](=O)[O-])c(Cl)cc1NCc1cccnc1`, for which the compound was classed as inactive.
Turning to `COc1ccc(C(=O)c2sc(NC(C)C)nc2N)cc1OC`, the compound was classed as inactive.
The result for `Cc1[nH]nc2c1-c1nc3ccccc3nc1C(C)(C)C2` reads “inactive”; that for `Clc1cncc(Cl)c1N/N=C/c1ccccc1`, “inactive”.
Regarding `Cc1cccc(/N=C/c2c(O)ccc3oc4c(c23)CCCC4)n1`, the call was inactive.
For `COc1ccccc1C(=O)N1CCN(c2ccccn2)CC1`, the compound was called inactive.
With `O=C1NC(=O)C(c2ccccc2[N+](=O)[O-])=C1Nc1ccc(O)c(Cl)c1`, the call was inactive.
On to `Oc1cc2c(cc1O)C1c3ccc(O)c(O)c3OCC1(O)C2` (stereo unspecified), for which the compound was called inactive.
For the compound `Cc1nn(-c2ccccn2)c2c1C(=O)CC(C)(C)C2Br` (stereo unspecified), the outcome was inactive.
As to `CNS(=O)(=O)c1ccc2c3c(cccc13)C(=O)N2`, the call was inactive.
On to `COc1cccc(C(=O)N2CCN(c3ccccn3)CC2)c1`, for which the result was inactive.
As to `CC(C)n1cnc2c(N(C)c3cccc(Cl)c3)nc(N(CCO)CCO)nc21`, the compound was classed as inactive.
As for `O=[N+]([O-])c1ccc2c(c1)-c1ccccc1C2=NO`, the entry is “inactive”.
On to `Oc1ccc(/C=N/Nc2ccc(C(F)(F)F)cn2)cc1`, for which the result was inactive.
With `O=c1c(O)cccc2cc(O)c(O)c(O)c12`, the call was inactive.
`C=CCNc1nc(N)c(C(=O)c2ccc3c(c2)OCO3)s1`: the outcome was inactive.
Consider `Nc1nc(Nc2ccccc2F)sc1C(=O)c1ccccc1`, for which the compound was called inactive.
